PubChem BioAssay (EPA / NIEHS)
Records with an inconclusive call do not appear. The source holds several records for some structures; these can differ, active in one and inactive in another. Active and inactive are the calls of the source. How the source made its calls, unless noted: active means hit-call score of the fitted dose curve at least 0.9, where 1 is the maximum; inactive means score below 0.9.

Key:
[1] = CCTE_Simmons_MITO_max_resp_rate: CCTE's HepG2 Seahorse XF Respirometric Screening Assay at Maximal Respiratory State [uncoupled], Simmons Lab (AID 2284002); conditions: actives raise or lower the signal
In short: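 HepG2 oxygen consumption measured on Seahorse XF after FCCP uncoupling, following test compound injection; 7 concentrations from 125 nM to 100 uM final. Readings every 6 min over 72 min, three biological replicates; bidirectional fit versus DMSO.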

[2] = CCTE_Simmons_MITO_inhib_resp_rate: CCTE's HepG2 Seahorse XF Respirometric Screening Assay at Inhibited Respiratory State [full ETC block], Simmons Lab (AID 2284006); conditions: actives raise or lower the signal
In short: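 HepG2 cells on Seahorse XF96; oxygen consumption measured after test compound, then FCCP, then rotenone/antimycin A injections over 72 min. Test chemicals at 7 concentrations, 125 nM–100 uM final. OCR fitted bidirectionally versus DMSO.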

[3] = CCTE_Simmons_MITO_viability: CellTiter-Glo Viability Assessment for CCTE's HepG2 Seahorse XF Respirometric Screening Assay [post-hoc], Simmons Lab (AID 2284007; active means hit-call score of the fitted dose curve at least 0.9, where 1 is the maximum)
In short: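 HepG2 cells from the Seahorse XF respirometry run were exposed 90 min to a 7-point series, 125 nM–100 uM final, DMSO vehicle; ATP content then read by luciferase luminescence. Three biological replicates, technical singles; loss of signal fitted versus DMSO.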

[4] = CCTE_Shafer_MEA_acute_spike_number: CCTE's Neural Acute Assay for Total Number of Spikes, Shafer Lab (AID 2284008);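 on AC50: curve fitted for decrease in spike count so AC50 reflects inhibitors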
In short: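 Rat primary cortical neurons on 48-well MEA plates, DIV 13 or 15, at 37 C. 40 min baseline then 40 min with compound (0.03-40 uM); spikes detected at 8x rms noise, expressed as percent change from baseline.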

[5] = CCTE_Shafer_MEA_acute_firing_rate_mean: CCTE's Neural Acute Assay for Mean Firing Rate, Shafer Lab (AID 2284009);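 further: analyzed for loss of signal so actives lower firing rate relative to DMSO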
In short: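 Percent change in well-mean firing rate was derived from extracellular spikes detected at 8x rms noise (300-5000 Hz band-pass) before and after a 40-min compound exposure. Cultures were primary rat cortical neurons, tested at 0.03-40 uM.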

[6] = CCTE_Harrill_HTTr_Viability_MCF7: CCTE's 6-hour Cell Viability Assessment for the High-Throughput Transcriptomics (HTTr) Platform, in MCF-7 cells cultured in DMEM + 10% fetal bovine serum, Harrill Lab (AID 2284010)
In short: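 Membrane integrity was scored by high-content imaging of propidium iodide dye exclusion after a 6 h exposure across an eight-point dilution series. Data were fitted bidirectionally relative to DMSO as negative control and baseline.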

[7] = CCTE_Harrill_HTTr_Apoptosis_MCF7: CCTE's 6-hour Apoptosis Assessment for the High-Throughput Transcriptomics (HTTr) Platform, in MCF-7 cells cultured in DMEM + 10% fetal bovine serum, Harrill Lab (AID 2284011)
In short: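 MCF-7 cells in DMEM + 10% FBS exposed 6 h to chemicals over an eight-point dilution series. Caspase-3/7 activation imaged by high-content CellEvent Green staining; fitted bidirectionally versus DMSO.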

[8] = CCTE_Harrill_HTTr_CellCount_MCF7: CCTE's Cell Proliferation Assessment for the High-Throughput Transcriptomics (HTTr) Platform, Harrill Lab (AID 2284012; active means hit-call score of the fitted dose curve at least 0.9, where 1 is the maximum;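 further: cells exposed to compound for six hours; intended direction is loss of nuclei count meaning fewer cells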)
In short: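 MCF-7 cells were exposed for 6 h to an eight-point dilution series; Hoechst-labeled nuclei were counted by high content imaging. Curves were fitted bidirectionally against DMSO as negative control and baseline, with signal loss indicating reduced cell count.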

[9] = CCTE_Shafer_MEA_acute_burst_number: CCTE's Neural Acute Assay for Single-Electrode Bursts, Shafer Lab (AID 2284013)
In short: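 Spontaneous network activity of primary rat cortical neurons was recorded extracellularly on microelectrode arrays at 37 C, with 40-min periods before and during exposure to 0.03-40 uM compound on DIV 13 or 15.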

[10] = CCTE_Shafer_MEA_acute_burst_duration_mean: CCTE's Neural Acute Assay for Mean Burst Duration, Shafer Lab (AID 2284014);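 further: hits are decreases in mean burst duration relative to DMSO controls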
In short: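 Read-out is the per-well percent change in mean burst duration (first to last spike within a single-electrode burst) between 40-min recordings before and after compound. Cultures were primary rat cortical neurons on MEAs, dosed at 0.03-40 uM on DIV 13 or 15.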

[11] = CCTE_Shafer_MEA_acute_per_burst_spike_number_mean: CCTE's Neural Acute Assay for Average Number of Spikes Per Burst, Shafer Lab (AID 2284015);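 further: hits are decreases in mean spikes per burst versus baseline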
In short: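 Percent change in mean spikes per single-electrode burst is compared between a 40 min baseline and a 40 min recording with compound (0.03-40 uM). Cultures were rat cortical neurons on MEA plates at DIV 13 or 15, recorded at 37 C, with DMSO as the negative control.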

[12] = CCTE_Shafer_MEA_acute_interburst_interval_mean: CCTE's Neural Acute Assay for Mean Interburst Interval, Shafer Lab (AID 2284016);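 further: percent change of mean interburst interval versus each well's own pre-dose baseline; curves fitted for decrease in interburst interval relative to DMSO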
In short: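 Percent change in mean single-electrode interburst interval was calculated per well from 40 min recordings before and after compound (0.03-40 uM). Recordings were made at 37 C on rat cortical cultures at DIV 13 or 15, with spikes detected at 8x rms threshold.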

[13] = CCTE_Shafer_MEA_acute_burst_percentage_mean: CCTE's Neural Acute Assay for Percentage of Spikes in a Burst, Shafer Lab (AID 2284017);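 on AC50: curve fitted for loss of signal so potency reflects decreased burst percentage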
In short: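 Well-level mean burst percentage from a 40-min recording after compound (0.03-40 uM) expressed as percent change from a 40-min baseline at 37C. Cultures: primary rat cortical neurons on MEA, dosed on DIV 13 or 15; fitted downward relative to DMSO.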

[14] = CCTE_Shafer_MEA_acute_burst_percentage_std: CCTE's Neural Acute Assay for Standard Deviation of Burst Percentage, Shafer Lab (AID 2284018);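 further: fitted in the negative direction so actives lower burst percentage SD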
In short: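 Value is percent change from baseline in the across-electrode SD of spikes-in-bursts percentage, wells with >/= 10 active electrodes. Acute 40-min exposure to 0.03-40 uM on DIV 13 or 15 rat cortical cultures, recorded at 37 C after 40-min baseline.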

[15] = CCTE_Shafer_MEA_acute_per_network_burst_spike_number_mean: CCTE's Neural Acute Assay for Average Number of Spikes in a Network Burst, Shafer Lab (AID 2284019);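 on AC50: curve fitted for loss of signal so actives reduce spikes per network burst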
In short: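 Read-out is mean spike count per network burst, taken as percent change between a 40-min pre-exposure and a 40-min post-exposure recording per well. Rat primary cortical neurons on MEAs at 37 C, DIV 13 or 15; compounds at 0.03-40 uM.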

[16] = CCTE_Shafer_MEA_acute_per_network_burst_spike_number_std: CCTE's Neural Acute Assay for Standard Deviation of Number of Spikes in a Network Burst, Shafer Lab (AID 2284020);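 further: fitted for decrease in spike-number SD versus DMSO so actives lower it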
In short: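 Spontaneous network activity of primary rat cortical neurons is recorded extracellularly before and after a 40-min compound exposure (0.03-40 uM) at 37 C. The endpoint is the well's percent change in burst spike-number SD.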

[17] = CCTE_Shafer_MEA_acute_per_network_burst_electrodes_number_mean: CCTE's Neural Acute Assay for Mean Number of Electrodes in a Network Burst, Shafer Lab (AID 2284021);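 further: curves fitted for decreases only so hits reduce electrodes per burst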
In short: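 Rat primary cortical neurons on 48-well MEAs, DIV 13 or 15, were treated at 0.03-40 uM. Spikes were detected at 8x rms noise and recorded at 37 C. The mean electrodes per network burst in a 40 min exposure recording was expressed as percent change from a 40 min baseline.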

[18] = molecular target: Nucleoli Translocation, AR (gene 367) (UniProt P10275); test: UPITT_HCI_U2OS_AR_TIF2_Nucleoli_Agonist: University of Pittsburgh U2OS Androgen Receptor-Transcriptional Intermediary Factor 2 (AR-TIF2) Agonism High Content Imaging Assay for Nucleoli Translocation (AID 2283998; active means hit-call score of the fitted dose curve at least 0.9, where 1 is the maximum)
In short: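 U2OS cells expressing RFP-tagged human AR and GFP-tagged TIF2; red fluorescence in nucleoli quantified by high-content imaging. Primary screen at 20 uM final (0.2% DMSO); concentration-response 0.195–50 uM (0.5% DMSO), fitted upward versus DMSO.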

[19] = molecular target: Ratio of Nucleoli Translocation and Cytoplasm, AR (gene 367) (UniProt P10275); test: UPITT_HCI_U2OS_AR_TIF2_Nucleoli_Cytoplasm_Ratio_Antagonist: University of Pittsburgh U2OS Androgen Receptor-Transcriptional Intermediary Factor 2 (AR-TIF2) Antagonism High Content Imaging Assay for Ratio of Nucleoli Translocation and Cytoplasm (AID 2283999; active means hit-call score of the fitted dose curve at least 0.9, where 1 is the maximum;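 further: antagonists lower the DHT-driven ratio of nucleolar to cytoplasmic red signal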)
In short: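 U2OS cells expressing RFP-tagged human AR and GFP-tagged TIF2; compounds tested at 20 uM final (0.2% DMSO) in primary screen, 0.195–50 uM (0.5% DMSO) for concentration response. Readout: nucleolar-to-cytoplasmic red fluorescence ratio by high-content imaging, fitted relative to DHT.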

Measured: AC50

Nucleoli Translocation, AR (gene 367), sequence (P10275 whole entry, looked up): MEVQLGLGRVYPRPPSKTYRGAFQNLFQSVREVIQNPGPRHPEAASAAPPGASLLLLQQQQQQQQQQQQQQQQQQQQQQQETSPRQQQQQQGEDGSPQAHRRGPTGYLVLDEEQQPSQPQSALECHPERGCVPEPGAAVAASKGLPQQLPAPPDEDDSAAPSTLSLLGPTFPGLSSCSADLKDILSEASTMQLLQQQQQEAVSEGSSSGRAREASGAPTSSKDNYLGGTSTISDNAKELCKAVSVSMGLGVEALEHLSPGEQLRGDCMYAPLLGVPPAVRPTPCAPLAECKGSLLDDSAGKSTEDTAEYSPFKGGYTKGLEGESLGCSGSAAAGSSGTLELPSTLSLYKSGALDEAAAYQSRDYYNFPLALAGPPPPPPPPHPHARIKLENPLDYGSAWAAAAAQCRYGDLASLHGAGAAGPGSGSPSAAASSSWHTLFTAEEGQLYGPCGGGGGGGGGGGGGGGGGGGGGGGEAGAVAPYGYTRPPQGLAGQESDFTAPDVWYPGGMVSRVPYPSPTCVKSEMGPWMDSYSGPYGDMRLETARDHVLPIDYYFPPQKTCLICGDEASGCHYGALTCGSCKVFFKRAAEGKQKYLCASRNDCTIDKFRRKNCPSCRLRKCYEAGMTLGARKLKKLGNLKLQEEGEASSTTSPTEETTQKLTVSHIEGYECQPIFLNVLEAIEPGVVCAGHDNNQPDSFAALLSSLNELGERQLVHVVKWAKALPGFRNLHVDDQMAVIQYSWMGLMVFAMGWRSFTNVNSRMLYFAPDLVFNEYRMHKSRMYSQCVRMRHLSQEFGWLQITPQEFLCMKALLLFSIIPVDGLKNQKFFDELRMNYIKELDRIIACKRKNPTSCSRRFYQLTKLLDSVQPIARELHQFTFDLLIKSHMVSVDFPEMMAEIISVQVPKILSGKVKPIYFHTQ
Ratio of Nucleoli Translocation and Cytoplasm, AR (gene 367), sequence (P10275 whole entry, looked up): as above

CO/N=C(/C1=NOCCO1)c1ccccc1Oc1ncnc(Oc2ccccc2Cl)c1F
inactive: [3] | [6] | [7] | [8] | [9] | [10] | [12] | [14] | [15] | [16] | [17]
active: [1] 4.35 µM | [2] 6.67 µM | [4] 7.05 µM | [5] 7.18 µM | [11] 20 µM | [13] 20 µM

COP(=S)(OC)SCn1nnc2ccccc2c1=O
inactive: [18] | [19] | [4] | [5] | [6] | [7] | [8] | [9] | [10] | [11] | [12] | [13] | [14] | [15] | [16] | [17]
active: [15] 24.1 µM

CCSC(=O)N1CCCCCC1
inactive: [1] | [2] | [6] | [7]

CC1(C)C(C=C(Cl)Cl)C1C(=O)OC(C#N)c1cccc(Oc2ccccc2)c1 (stereo not given)
inactive: [1] | [2] | [3] | [4] | [5] | [6] | [7] | [8] | [9] | [10] | [11] | [14] | [15] | [16]
active: [12] 4.16 µM | [13] 1.57 µM | [17] 0.622 µM
